Only some compounds are listed: those with a hit (about 5.5% of all), similar ones and a draw of the others.
a7 integrin act: activators of alpha7 integrin expression for muscular dystrophy; alpha7betagal myoblasts, beta-gal FDG fluorescence, 48 h; actives 0.064% (n = 350,000); Potency, µM (doses to about 38.3 µM), inactives show at the top dose activation, actives largely listed as activators; AID 624291;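 further: 100% = response of the positive control SU9516; nearly all actives have a fitted effect of over 60% in size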
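alpha7betagal+/- myoblasts (passage 13, 250/well) treated 48 h at 37C with compounds at 1:260 dilution of DMSO stock. Lysed, then beta-galactosidase activity read as FDG fluorescence (ex 480/em 540) after 30 min, with pre-read for autofluorescence.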
Chronic BCR inh: chronic active BCR signaling inhibition; Potency, µM (series often up to 46.1 µM), for the others: at the top dose activity change, negative = inhibition, most hits filed as inhibitors; ABC-DLBCL IkBa-CBG/CBR reporter, luminescence ratio, 4 h; actives 0.05% (n = 340,000); active means well fitted inhibition curve with a large enough effect in the signal ratio, with a control signal flat, not every such curve was filed as active; inconclusive means small, poorly fitted or top-dose-only effect, or effect the other way, or a change in a side signal; the % refers to the signal ratio;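 further: plate controls were basal doxycycline-induced cells for no effect and cells given 10 µM MG132 for full effect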
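TMD8 human ABC-DLBCL cells with doxycycline-inducible IκBα–green luciferase fusion and unfused red luciferase, in 0.5% FBS medium; compounds up to 46 uM, 4 h at 37C. Green/red luminescence ratio, filter-overlap corrected, fitted to concentration-response curves.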
Mito fusion act: inhibitors of mitochondrial division or activators of mitochondrial fusion | Potency, µM (doses to about 46.1 µM), for inactives: at the highest dose growth rescue (activation), most hits filed as activators | AID 485298 | actives 0.23% (n = 320,000) | S. cerevisiae fusion-defective mutant growth rescue, CellTiterGlo 48 h; further: % of control where 0% means no effect; nearly all actives have a fitted effect of over 45% in size
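Temperature-sensitive fusion-defective S. cerevisiae (e.g. fzo1-1, mgm1-5) were grown with compound in YPEG medium (3% ethanol, 3% glycerol) for 48 hours at 37C. Growth rescue was measured as viability by CellTiterGlo luminescence after 10 minutes at ambient.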
uPA generation: inhibitors of cell surface uPA generation | cell surface uPA generation assay, qHTS | Potency, µM (series often up to 38.3 µM), without a hit: at the top dose activity change, negative = inhibition, usual class: inhibitors | actives 0.31% (n = 330,000) | AID 540303; active means well fitted inhibition curve with a large enough effect; inconclusive means small, poorly fitted or top-dose-only effect; inactive means no such curve, though single readings can be large or run the other way; tested in mouse RAW 264.7 cells; further: on the % scale 0 is the no-effect control and ±100 the full control effect; nearly all actives have a fitted effect of over 55% in size
VP16 counter: Gal4-VP16 reporter inhibition counter-screen | Drosophila S2 Gal4-VP16 UAS-luciferase, luminescence, 20 h | Potency, µM (highest dose often 53.6 µM), for the others: at the highest dose activity, negative = inhibition, actives largely listed as inhibitors | actives 3.5% (n = 310,000) | AID 2546;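 further: Gal4-VP16 expression switched on by copper sulfate through the metallothionein promoter; on the % scale 0 is the no-effect control and ±100 the full control effect; nearly all actives have a fitted effect of over 50% in size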
RORgamma inh: blocks mouse ROR gamma transcriptional activity; P51450; Drosophila S2 Gal4-RORgamma UAS-luciferase reporter, 20 h; Potency, µM (highest dose often 53.6 µM), without a hit: top-dose activity change, negative = inhibition, most hits filed as inhibitors; actives 5.4% (n = 310,000); AID 2551; further: on the % scale 0 is the no-effect control and ±100 the full control effect; nearly all actives have a fitted effect of over 60% in size
Target sequence (P51450 whole entry, looked up, the tested form may be a part): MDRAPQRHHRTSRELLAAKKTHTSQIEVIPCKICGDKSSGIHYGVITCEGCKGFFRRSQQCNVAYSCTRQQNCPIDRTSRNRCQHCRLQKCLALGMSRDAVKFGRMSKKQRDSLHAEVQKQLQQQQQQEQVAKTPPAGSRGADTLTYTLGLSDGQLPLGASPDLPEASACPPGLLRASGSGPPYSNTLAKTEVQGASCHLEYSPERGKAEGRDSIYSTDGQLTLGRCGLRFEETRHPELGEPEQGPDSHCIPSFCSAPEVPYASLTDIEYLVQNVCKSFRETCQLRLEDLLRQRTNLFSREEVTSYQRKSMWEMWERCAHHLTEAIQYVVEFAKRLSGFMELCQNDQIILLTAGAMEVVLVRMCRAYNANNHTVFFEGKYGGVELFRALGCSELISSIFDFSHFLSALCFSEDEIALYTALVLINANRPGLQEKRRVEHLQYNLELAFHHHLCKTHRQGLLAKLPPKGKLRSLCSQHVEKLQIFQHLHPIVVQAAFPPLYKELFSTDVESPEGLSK
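Drosophila Schneider cells stably carrying a metallothionein-driven Gal4 DBD–ROR gamma fusion and a UAS-Photinus luciferase reporter were exposed to compound for 1 hr, then induced with copper sulfate (700 uM final) for 20 hr at ambient temperature before luminescence reading.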
The depositor's hits bear a star; u = inconclusive; x = no result given; ! = not confirmed by another sample; [ ] = dose if it differs, or a comment. Unless noted, the call rests on the fitted dose curve; in most records, active means well fitted curve in the direction sought with a large enough effect; inconclusive means small, poorly fitted or top-dose-only effect, or another doubt; inactive means no such curve, though single readings can be large; an effect the other way counts as inactive or inconclusive. Potency means the concentration at half of the fitted maximal effect.

SMILES	a7 integrin act	Chronic BCR inh	Mito fusion act	uPA generation	VP16 counter	RORgamma inh
CCC(=O)Nc1nnc(-c2ccc(OC)cc2)o1	-24%	u	-6%	-23%	11µM*	u
CNc1sc(C(=O)c2cccs2)c(N)c1-c1nc2ccccc2s1	6%	u	4%	-3%	4µM*	u
O=C(CSC1CCCCC1)Nc1nccs1	5%	7%	-5%	-1%	8%	-27%
CC(=O)c1cn(CC(=O)Nc2c(C)cccc2C)c2ccccc12	-40%	2%	-1%	-2%	7.1µM*	-18%
COCCCNC(=S)Nc1ccccc1C	45%	u	-6%	5%	-24%	u
COC(=O)c1ccc(CSc2ccc3nnc(-c4ccccn4)n3n2)o1	-12%	u	-5%	2%	u	11µM*
O=c1[nH]c(=O)n(Cc2ccco2)c2c1C(C(F)(F)F)(C(F)(F)F)N=C(CCc1ccccc1)N2	-25%	u	2%	x	-12%	u
O=C(C1CCN(S(=O)(=O)N2CCOCC2)CC1)N1CCN(c2ccc(F)cc2)CC1	16%	-15%	35µM*	-7%	-7%	23%
CCN(CC)CCCNC(=O)CCC(=O)NNc1nc2ccccc2c2nc(C)nn12	5%	u	-34%	4%	u	18µM*
CCOc1ccc2nc(NS(=O)(=O)c3ccc(NC(C)=O)cc3)sc2c1	4%	u	2%	1%	3%	u
O=C(NNc1nc2ccccc2o1)c1ccccc1	-19%	u	-2%	-4%	u	u
Cc1ccccc1OCc1nnc(SCCN2CCCC2)n1-c1ccccc1	-38%	u	-7%	2%	u	11µM*
CC(C)(C)NC(=O)c1ccc2c(c1)N(CC(=O)N1CCCC1)C(=O)C(C)(C)O2	7%	2%	1%	-16%	16%	0.63µM*
O=C(/C=C/c1ccc([N+](=O)[O-])cc1)c1cccnc1	-57%	1%	2%	u	22µM*	u
COc1ccc(NC(=O)c2ccc(NC(=O)COC(=O)c3cnc(C)cn3)cc2)cc1	13%	-10%	-1%	4%	x	x
CCc1ccc(C2CC(c3ccccc3)Nc3nc(N)nn32)cc1 (stereo unspecified)	0%	u	-22%	6%	-12%	-15%
N/C(=N\OC(=O)c1ccccc1Cl)c1ccccn1	8%	u	-3%	x	14µM*	6.3µM*
CCOc1ccc(S(=O)(=O)Nc2cccc(N(C)S(C)(=O)=O)c2)cc1	-30%	0%	-1%	-10%	-24%	1%
O=C(c1cc(C(F)(F)F)cc(C(F)(F)F)c1)N1CCC2(CCN(Cc3nccs3)CC2)CC1	x	x	x	x	-3%	9%
Cc1ccc(/C=N/NC(=O)CSc2nc3ccccc3s2)o1	15%	1%	-6%	-1%	4%	-33%
Cc1ccc(C2=NOC(=O)/C2=C\C=C\c2ccccc2)cc1	-27%	u	-1%	-1%	u	14µM*
CCOc1ccc2nc(SC3CC(=O)N(c4ccc(OC)cc4)C3=O)sc2c1 (stereo unspecified)	-65%	-6%	-4%	-6%	u	16µM*
CNC(=S)N/N=C(\C)c1ccc(-n2ccnc2)cc1	u	u	2%	-4%	u	8.9µM*
O=c1c2ccccc2nc(/C=C/c2ccc([N+](=O)[O-])cc2)n1CCCO	2%	-7%	u	2%	5%	5%
CCOC(=O)N1CCN(C(=O)NC23CC4CC(CC(C4)C2)C3)CC1	-35%	-1%	-1%	0%	-3%	-9%
SMILES	a7 integrin act	Chronic BCR inh	Mito fusion act	uPA generation	VP16 counter	RORgamma inh
Fc1ccccc1NC(=S)N/N=C/c1ccccc1Br	16%	u	-7%	x	4.5µM*	3.2µM*
CC(C)C(=O)N1CCN(c2ccccc2NC(=O)c2cccc3ccccc23)CC1	-12%	4%	3%	-2%	1%	51%
Cn1c(=O)[nH]c(=O)c2c1nc(Br)n2Cc1cccc(Br)c1	-11%	4%	0%	-13%	-3%	34%
C=CCn1c(-c2ccccc2)c[nH]c1=S	-17%	u	5%	-3%	u	-29%
CC1(C)CC2(CC(c3ccccc3F)c3cc(Cl)c(O)cc3O2)NC(=S)N1 (stereo unspecified)	13%	u	-7%	-1%	u	11µM*
COc1ccccc1NC(=O)C(C)OC(=O)CC1CCCCC1 (stereo unspecified)	-9%	-6%	-4%	12%	x	x
N/C(=N\NC(=O)c1cccs1)c1cc2ccccc2oc1=O	11%	u	0%	1%	7.1µM*	7.1µM*
CCOc1ccc(N2CC(C(=O)N3CCCCCC3)CC2=O)cc1 (stereo unspecified)	15%	-6%	-2%	-2%	4%	0%
Cc1ccc(/C=N/NC(=S)NCCc2ccccc2)s1	-26%	u	4%	6%	2.2µM*	0.22µM*
COc1cc(/C=N/NC(=O)C23CC4CC(CC(C4)C2)C3)cc(Br)c1O	-5%	-3%	3%	-10%	4%	8%
C(=N\Nc1ncnc2sc3c(c12)CCC3)/c1ccncc1	-17%	u	0%	1%	20µM*	10µM*
Cc1[nH]c(-c2ccccn2)nc(=S)c1Cl	-44%	u	18%	2%	u	10µM*
Cn1cc(C(=O)O)c(=O)c2cc(S(=O)(=O)N3CCCCC3)ccc21	x	-1%	x	x	x	x
COc1cc(N=c2ssnc2Cl)c(OC)cc1Cl	25%	u	4%	-1%	25µM*	u
O/N=C/c1cn(-c2ccccc2)nc1-c1ccc2c(c1)OCCO2	17%	u	-8%	13%	-4%	40%
CN(c1ccccc1)S(=O)(=O)c1cccc(NC(=O)CSc2nnc(N)s2)c1	-30%	2%	-7%	-3%	u	u
CCNc1ccc(C(=O)Nc2ccc3nc(C)sc3c2)cc1[N+](=O)[O-]	-12%	-2%	35µM*	1%	-30%	u
FC(F)(F)c1ccccc1NC(=S)NN=C1CCCCCC1	14%	u	5%	-20%	u	4.5µM*
CCn1c(=O)c(C(=O)Nc2nc3ccccc3[nH]2)c(O)c2ccccc21	-27%	u	0%	-5%	8.9µM*	11µM*
Cc1cc(C(=O)N/N=C/c2ccc[nH]2)n[nH]1	-2%	u	-4%	3%	13%	2.8µM*

Screening results deposited in PubChem BioAssay by National Center for Advancing Translational Sciences (NCATS).
